We go through 16 compounds from PubChem BioAssay (NCATS).

Records with an inconclusive call do not appear. Active and inactive are the calls of the source. The call rests on the fitted dose curve; in most records, active means well fitted inhibition curve with a large enough effect; inconclusive means small, poorly fitted or top-dose-only effect; inactive means flat fitted curve, though single readings scatter.
On the % scale 0 is the no-effect control and ±100 the full control effect; potency means the concentration at half of the fitted maximal effect.

Tested on in one assay: not listed separately
Briefly: Drug repurposing screens with cells derived from glioblastoma tumor samples (AID 1345199). Further: nearly all actives have a fitted effect of over 40% in size. The settings on record: GBM patient neurospheres viability, ATP luminescence, 48 h; at 20 µM (top of the series); tumour line C. The method in brief: (§1)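 Primary testing used CD133+ neurospheres from four GBM patients, seven concentrations, 48 h exposure and ATP-based viability; confirmation added three slower-growing patient lines.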
As to `CCC(=O)O[C@@H]1CC(=O)O[C@H](C)C/C=C/C=C/[C@H](O)[C@H](C)C[C@H](CC=O)[C@H](O[C@@H]2O[C@H](C)[C@@H](O[C@H]3C[C@@](C)(O)[C@@H](OC(=O)CC)[C@H](C)O3)[C@H](N(C)C)[C@H]2O)[C@H]1OC`, the activity, negative = cell killing was 18.5% (inactive).

Regarding `CC(C)N=c1cc2n(-c3ccc(Cl)cc3)c3ccccc3nc-2cc1Nc1ccc(Cl)cc1`, the activity, negative = cell killing is -8.51% (inactive).

With `CC(C)NCC1CCc2cc(CO)c([N+](=O)[O-])cc2N1` (configuration not stated), the activity, negative = cell killing was -4.59% (inactive).

The assay is the same for the next values; noted with them: GBM patient neurospheres viability, ATP luminescence, 48 h; at 45.9 µM (top of the series); tumour line B.
As for `CCC(=O)O[C@]1(C(=O)CCl)[C@@H](C)C[C@H]2[C@@H]3C[C@H](F)C4=CC(=O)C=C[C@]4(C)[C@@]3(F)[C@@H](O)C[C@@]21C`, the activity, negative = cell killing is -14.4% (inactive).

As to `Nc1c(Br)cc(Br)cc1CNC1CCC(O)CC1` (configuration not stated), the activity, negative = cell killing was -15.5% (inactive).

In the case of `CC(=O)Oc1cc(C)c(OC(C)=O)c2ccccc12`, the activity, negative = cell killing is -16.5% (inactive).

With `CC1=C(/C=C/C(C)=C/C=C/C(C)=C/CO)C(C)(C)CCC1`, the activity, negative = cell killing was -16.9% (inactive).

Staying with this assay, now noted: GBM patient neurospheres viability, ATP luminescence, 48 h; at 45.9 µM (top of the series); tumour line D.
As for `O=S(=O)(O)c1ccc2c(N=Nc3ccc(S(=O)(=O)O)c4ccccc34)c(O)c(S(=O)(=O)O)cc2c1`, the activity, negative = cell killing was -24.2% (inactive).

For the compound `CCC(=O)O[C@]1(C(=O)CCl)[C@@H](C)C[C@H]2[C@@H]3C[C@H](F)C4=CC(=O)C=C[C@]4(C)[C@@]3(F)[C@@H](O)C[C@@]21C`, the activity, negative = cell killing was -33.8% (inactive).

With `Nc1c(Br)cc(Br)cc1CNC1CCC(O)CC1` (configuration not stated), the activity, negative = cell killing was -18.1% (inactive).

With `N[C@H](C(=O)O)[C@@H]1CC(Cl)=NO1`, the activity, negative = cell killing was -29.2% (inactive).

With `CC1=C(/C=C/C(C)=C/C=C/C(C)=C/CO)C(C)(C)CCC1`, the activity, negative = cell killing is -16.1% (inactive).

The assay is the same for the next values; noted with them: GBM patient neurospheres viability, ATP luminescence, 48 h; at 46.1 µM (top of the series); tumour line C.
As to `C[C@]12C=CC(=O)N[C@@H]1CC[C@@H]1[C@@H]2CC[C@]2(C)[C@@H](C(=O)Nc3cc(C(F)(F)F)ccc3C(F)(F)F)CC[C@@H]12`, the activity, negative = cell killing is -29.8% (inactive).

For `O=S(=O)(O)c1ccc2c(N=Nc3ccc(S(=O)(=O)O)c4ccccc34)c(O)c(S(=O)(=O)O)cc2c1`, the activity, negative = cell killing was -9.01% (inactive).

Regarding `C=CC1=C(C)C2=CC3=NC(=C(CC(=O)[O-])C4=NC(=C(C)C4=C([O-])[O-])C=c4[n-]c(c(C)c4CC)=CC1=N2)C(CCC(=O)[O-])C3C.[Cu+2].[Na+].[Na+].[Na+]` (configuration not stated), the activity, negative = cell killing is 10.7% (inactive).

For the compound `Nc1c(Br)cc(Br)cc1CNC1CCC(O)CC1` (configuration not stated), the activity, negative = cell killing is -10.6% (inactive).

In the case of `CCc1ccc2c(c1)N(CC(C)CN(C)C)c1ccccc1S2` (configuration not stated), the activity, negative = cell killing was 11.1% (inactive).

As for `COCC(=O)Nc1cc(Sc2ccccc2)ccc1N=C(NC(=O)OC)NC(=O)OC`, the activity, negative = cell killing was -20.6% (inactive).

For the compound `CN(C)CCCN1c2ccccc2C(C)(C)c2ccccc21`, the activity, negative = cell killing was 1.86% (inactive).

As to `CC(=O)Oc1cc(C)c(OC(C)=O)c2ccccc12`, the activity, negative = cell killing is 0.711% (inactive).

For `CN1CCC(CN2c3ccccc3Sc3ccccc32)C1` (configuration not stated), the activity, negative = cell killing was 0.543% (inactive).

Staying with this assay, now noted: GBM patient neurospheres viability, ATP luminescence, 48 h; tumour line A.
For the compound `Nc1c(Br)cc(Br)cc1CNC1CCC(O)CC1` (configuration not stated), the Potency was 14.1 µM (active).

Turning to `CCc1ccc2c(c1)N(CC(C)CN(C)C)c1ccccc1S2` (configuration not stated), the Potency was 4.47 µM (active).

Take `COCC(=O)Nc1cc(Sc2ccccc2)ccc1N=C(NC(=O)OC)NC(=O)OC`: the Potency is 6.31 µM (active).

In the case of `CC(C)N=c1cc2n(-c3ccc(Cl)cc3)c3ccccc3nc-2cc1Nc1ccc(Cl)cc1`, the Potency is 5.01 µM (active).

For the compound `CN(C)CCCN1c2ccccc2C(C)(C)c2ccccc21`, the Potency was 14.1 µM (active).

Regarding `CN1CCC(CN2c3ccccc3Sc3ccccc32)C1` (configuration not stated), the Potency was 7.08 µM (active).

For the compound `CC1=C(/C=C/C(C)=C/C=C/C(C)=C/CO)C(C)(C)CCC1`, the Potency is 31.6 µM (active).

A further assay has as its system astro (control astrocytes). The assay is described as above. The following applies: viability, ATP luminescence, 48 h; series mostly up to 45.9 µM; activity, negative = cell killing: at the top concentration. The method in brief: as §1
With `CCC(=O)O[C@@H]1CC(=O)O[C@H](C)C/C=C/C=C/[C@H](O)[C@H](C)C[C@H](CC=O)[C@H](O[C@@H]2O[C@H](C)[C@@H](O[C@H]3C[C@@](C)(O)[C@@H](OC(=O)CC)[C@H](C)O3)[C@H](N(C)C)[C@H]2O)[C@H]1OC`, the “activity, negative = cell killing” value is 20% [at 21.2 µM] (inactive).

As to `O=C(O)C[C@H](O)C[C@H](O)/C=C/c1c(C2CC2)nc2ccccc2c1-c1ccc(F)cc1`, the Potency was 0.398 µM (active).

In the case of `CCC(=O)O[C@]1(C(=O)CCl)[C@@H](C)C[C@H]2[C@@H]3C[C@H](F)C4=CC(=O)C=C[C@]4(C)[C@@]3(F)[C@@H](O)C[C@@]21C`, the “activity, negative = cell killing” value was -9.32% (inactive).

On to `Nc1c(Br)cc(Br)cc1CNC1CCC(O)CC1` (configuration not stated), for which the “activity, negative = cell killing” value is -18.5% (inactive).
